Values joined by “and” are separate entries in the source; they are usually repeats but may differ in a detail not shown here. Equal values may be shown once. Hit rate of the full screen: of about 360,000 compounds, about 2,600 (0.72%) were called active. Where a call stands in place of a potency, no number is given. Roughly 5% stayed inconclusive and do not appear here. Only a selection was taken, and actives are over-represented in it overall. A number with no mark means an inactive call. Calls come from the whole dose curve; as a rule, active = well fitted inhibition curve with a large enough effect; inconclusive = small, poorly fitted or top-dose-only effect; inactive = no such curve, though single readings can be large or run the other way.
Potency is the fitted concentration of half-maximal effect.

This test can be described thus: Primary qHTS for Inhibitors of ATXN expression. Note: nearly all actives have a fitted effect of over 55% in size. The following applies: HEK-293 ATXN2-luciferase reporter, luminescence, 24 h; series mostly up to 57 µM. An outline of the steps: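 qHTS (up to 57 uM final) was run with 24 h compound exposure of reporter cells at 37 °C. Each well was multiplexed: SteadyGlo luminescence measured ATXN2-luciferase expression after a fluorogenic Gly-Phe-AFC viability readout (25 uM final).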
(In general: qHTS replaces the single test concentration by a dilution series.)
Consider `COC(=O)c1ccccc1NC(=O)c1cc(-c2ccccc2O)no1`, for which the Potency result was “inactive”.
Regarding `O=C(NCCc1ccccc1)C(=O)NCC(c1ccco1)S(=O)(=O)c1ccccc1` (configuration not stated), the Potency result was “inactive”.
In the case of `COC(=O)c1ccc2c(c1)N(CC(=O)Nc1ccc(C)c(C)c1)C(=O)c1ccccc1S2`, the Potency result is “inactive”.
As to `CCOc1cc2ccccc2cc1C(=O)Nc1ccccn1`, the Potency entry is “inactive”.
In the case of `CC(C)(c1ccccc1)c1ccc(OCCN2CCCC2)cc1`, the Potency result was “inactive”.
On to `CCOC(=O)C1=C(c2ccc(OC)cc2)C(=O)c2ccccc2C1=O`, for which the Potency is 5.01 µM (active).
Same read-out and setting: the entry for `Cc1ccc2nc(-c3ccco3)c(Cc3cccc(Cl)c3)n2c1` is “inactive”; for `CC1=NNC(=O)C1CCC(=O)N/N=C(\C)c1ccc(Cl)cc1` (configuration not stated) it is “inactive”; for `COc1ccc(-c2cc(NC=O)c3ncc(-c4ccccc4)n3c2)cc1OC` it is “inactive”.
As to `CCN(CCCNC(=O)CSc1cc(=O)n(C)c2cc(Cl)ccc12)c1cccc(C)c1`, the Potency result was “inactive”.
For the molecule `O=C(Cc1ccc(Cl)cc1)c1ccccc1`, the Potency entry is “inactive”.
Turning to `CSc1nc(-c2ccc(F)cc2)nc2c1Cc1c(CO)cnc(C)c1O2`, the Potency entry is “inactive”.
On to `O=C(OCCN1CCOCC1)c1cccnc1Nc1cccc(C(F)(F)F)c1`, for which the Potency result is “inactive”.
Still for that read-out and setting: the entry for `COc1ccc(CCNC(=O)CCCn2c(=O)c3ccccc3n(Cc3ccc(C)cc3)c2=O)cc1OC` is “inactive”; for `CN(Cc1ccccc1)C(=O)c1cccc(C(=O)N(C)Cc2ccccc2)c1` it is “inactive”; for `CCc1nc2c(cnn2-c2ccc(C)cc2)c(=O)n1-c1ccc(C)cc1` it is “inactive”.
In the case of `Cc1oc2ccc(O)c(CN3CCCCC3)c2c1C(=O)Nc1cccc(C(F)(F)F)c1`, the Potency is 28.2 µM (active).
As for `CC(=O)NC(c1cccs1)c1cc(Br)c2cccnc2c1O` (configuration not stated), the Potency was 5.01 µM (active).
For the molecule `CSCCC(c1nnnn1Cc1ccccc1)N1CCN(C/C=C/c2ccccc2)CC1` (configuration not stated), the Potency result was “inactive”.
As to `CCC(CC)C(=O)N1CCc2cc(OC)c(OC)cc2C1COc1ccc(F)cc1` (configuration not stated), the Potency result is “inactive”.
Same read-out and setting: for `CCCCS(=O)(=O)c1oc(-c2cccs2)nc1S(=O)(=O)c1ccccc1` the value was 3.16 µM (active); for `CC(=O)c1ccc(-c2cnc3c(NC=O)cc(-c4cccc(NS(C)(=O)=O)c4)cn23)cc1`, “inactive”; for `COc1ccc(-n2nc3c(N4CCC(C(=O)NCc5ccccc5)CC4)nnc(C)c3c2C)cc1`, “inactive”.
Turning to `COc1cc(NS(=O)(=O)c2cccs2)cc(OC)c1`, the Potency entry was “inactive”.
Same read-out and setting: for `CO/N=C(/C(=O)N[C@@H]1C(=O)N2C(C(=O)O)=C(Cn3nnc(C)n3)CS[C@H]12)c1csc(N)n1` the value was “inactive”; for `Cc1cccc(C(C)C)c1NC(=O)C(NS(=O)(=O)c1cccc2nsnc12)c1ccccc1` (configuration not stated), “inactive”; for `COc1ccc(/C=C2/SC(=O)N(CCCCCC(=O)Nc3ccccc3C(=O)O)C2=S)cc1`, 10 µM (active).
As to `COc1ccccc1CNC(=O)CS(=O)(=O)c1cccc2nsnc12`, the Potency entry is “inactive”.
On to `Cc1cccc(C(=O)NCCc2nc3ccccc3n2Cc2ccccc2Cl)c1`, for which the Potency result is “inactive”.
Regarding `COc1ccc(/C=C2\SC(=O)N(CCC(=O)NCCCn3ccnc3)C2=O)cc1`, the Potency result was “inactive”.
`CCOc1ccccc1CNC(=O)c1ccc(-n2c(C)cc3c2CCC(C)C3)cc1` (configuration not stated): the Potency result was “inactive”.
Take `CNN/C(N=Cc1ccc([N+](=O)[O-])s1)=N\S(=O)(=O)c1cc(C)c(Cl)cc1SCc1ccccc1`: the Potency result was “inactive”.
Turning to `CC(C)(C)c1cc(C(=O)NN)n(Cc2ccc(Cl)cc2Cl)n1`, the Potency was 12.6 µM (active).
On to `CCN(CC)CCN(C(=O)c1cccc([N+](=O)[O-])c1)c1nc2ccc(OC)cc2s1`, for which the Potency result is “inactive”.
`CCOC(=O)/C(=C\c1ccc([N+](=O)[O-])cc1)C(=O)c1cc(C(C)=O)c(Nc2ccccc2)s1`: the Potency is 8.91 µM (active).
Regarding `Cc1ccc(C(NC(=O)C2CCN(CCOc3ccc(Cl)cc3Cl)CC2)c2ccccn2)cc1` (configuration not stated), the Potency was 28.2 µM (active).
Turning to `COc1cc(C(CCN2CCN(c3ccccc3)CC2)c2c(OC)cc(OC)c3ccc(=O)oc23)cc(OC)c1OC` (configuration not stated), the Potency result is “inactive”.
As for `CO[C@H]1C[C@@H]2CC[C@@H](C)[C@@](O)(O2)C(=O)C(=O)N2CCCC[C@@H]2C(=O)O[C@H]([C@@H](C)C[C@@H]2CC[C@H](O)[C@H](OC)C2)CC(=O)[C@H](C)C=C(C)[C@@H](O)[C@@H](OC)C(=O)[C@H](C)C[C@H](C)C=CC=CC=C1C`, the Potency entry was “inactive”.
`COc1cc(C(=O)OC(C)C(=O)NCC2CCCCC2)cc(NC(=O)c2ccco2)c1OC` (configuration not stated): the Potency was 25.1 µM (active).
As to `O=C(NC1CCCC1)C1c2ccccc2OCC(=O)N1CC(F)(F)F` (configuration not stated), the Potency result was “inactive”.
For `COc1ccc(-c2ccc(CN3C(CC(C)C)C(=O)N(Cc4cn(CC5CCCCC5)nn4)CCS3(=O)=O)cc2)cc1` (configuration not stated), the Potency result was “inactive”.
For `CN(C)c1ccc(NC(=O)CSc2nc(-c3ccco3)cc(C(F)(F)F)n2)cc1`, the Potency result was “inactive”.
The same measure, in the same setting: for `CC(C)(C)OC(=O)N1CCC(c2c(C(=O)Nc3ccc4c(c3)OCO4)cnn2-c2ccccc2)CC1` the value was “inactive”; for `CC[C@H]1CN2CCc3cc(OC)c(OC)cc3[C@@H]2C[C@@H]1C[C@H]1NCCc2cc(OC)c(OC)cc21`, 1.41 µM (active) and 112 nM (active).
The same measure, in the same setting: for `COc1ccc(NC(=O)Cn2c(=O)cc(C)c3c(C)nn(-c4cccc(Cl)c4C)c32)cc1OC` the value was “inactive”.
On the same count and under the same terms, for `COc1cc(NC(=O)CN2CCN(S(=O)(=O)c3ccc(Br)cc3)CC2)cc(OC)c1` the value was “inactive”; for `COc1cc(OC)c2ccc(=O)oc2c1C(CCN1CCN(c2ccccc2)CC1)c1ccc2c(c1)OCO2` (configuration not stated), “inactive”; for `S=C(NCCCc1cnc[nH]1)NCCCN(Cc1ccc(Cl)c(Cl)c1)c1ccc(Br)cn1`, 15.8 µM (active).
For the molecule `COc1ccccc1CNC(=O)c1ccccc1NC(=O)c1nsc2ccccc12`, the Potency result is “inactive”.
As for `COc1ccccc1CNC(=O)NCc1noc2ccc(C)cc12`, the Potency entry was “inactive”.
With `CCS(=O)(=O)N1CCc2cc(C(=O)NCc3ccc(OC)cc3)ccc21`, the Potency entry was “inactive”.
The same measure, in the same setting: the entry for `Cn1c(=O)[nH]c(=O)c2c1nc(NCCc1ccccc1)n2Cc1ccc(F)cc1` is “inactive”.
The same measure, in the same setting: the entry for `CON=C(C(=O)N[C@@H]1C(=O)N2C(C(=O)OCOC(=O)C(C)(C)C)=C(C=Cc3scnc3C)CS[C@H]12)c1csc(N)n1` is “inactive”.
In the case of `CCc1c2c(nc3ccc(O)cc13)-c1cc3c(c(=O)n1C2)COC(=O)[C@]3(O)CC`, the Potency was 0.0061 µM (active).
As to `COc1ccc(C(CCNCc2ccccc2F)c2ccc(F)cc2)cc1` (configuration not stated), the Potency entry was “inactive”.
With `COc1cccc(CNC(=O)C2CCC(CNS(=O)(=O)c3cccs3)CC2)c1` (configuration not stated), the Potency entry was “inactive”.
With `Cc1ccc(/C=N/NC(=O)C2=NNC(c3ccccc3)(c3ccccc3)C2)c(O)c1`, the Potency is 3.16 µM (active).
On to `Cc1nnc(N2CCCC(C(=O)NCCN(C)C)C2)c2nn(-c3ccccc3)c(C)c12` (configuration not stated), for which the Potency result was “inactive”.
With `CCCCCn1c(=O)[nH]c2cc(C(=O)NCCN(C)CCCC)ccc2c1=O`, the Potency result is “inactive”.
For the molecule `COc1ccc(Cc2nnc(SC)[nH]c2=O)cc1`, the Potency result was “inactive”.
`Cc1cc(Br)ccc1NC(=O)Cn1cnc2sc(C)c(S(=O)(=O)N3CCN(C)CC3)c2c1=O`: the Potency result was “inactive”.
For the molecule `Cc1c2cnn(-c3ccccc3)c(=O)c2c(C)n1C(C)C(=O)Nc1ccc(Br)cc1F` (configuration not stated), the Potency result is “inactive”.
Take `CCOC(=O)[C@]12CCCC=C1N(Cc1cccc3ccccc13)C(=O)[C@H](CC(=O)NCC13CC4CC(CC(C4)C1)C3)C2`: the Potency result was “inactive”.
Same read-out and setting: for `CN[C@@H]1[C@@H](O)[C@@H](O[C@@H]2[C@H](O)[C@H](O[C@H]3OC(CN)=CC[C@H]3N)[C@@H](N)C[C@H]2N)OCC1(C)O` (some centres not stated) the value was “inactive”; for `C=C1CCC2[C@](C)(CO)C(O)CC[C@]2(C)C1CC=C1C(=O)OCC1O` (some centres not stated), “inactive”; for `Cc1ccnc(NC(=O)C2CCN(S(=O)(=O)c3c(C)c(C)cc(C)c3C)CC2)c1`, 7.94 µM (active).
As to `O=C(c1cccc(Cl)c1)N1CCN(CCc2ccncc2)CC1`, the Potency result is “inactive”.
For `CCOC(=O)C(NC(C)=O)C(=O)Nc1ccc(OC)cc1` (configuration not stated), the activity change, negative = inhibition was -27.3% [at 11.3 µM].
Consider `O=C(Nc1nc2ccc([N+](=O)[O-])cc2s1)c1ccc(S(=O)(=O)N2CCCc3ccccc32)cc1`, for which the Potency was 13.4 µM (active).
Still for that read-out and setting: for `CC(C)Sc1oc(-c2cccs2)nc1S(=O)(=O)c1ccc(Cl)cc1` the value was “inactive”.
As to `COc1ccccc1N1CCN(c2ncnc3onc(-c4ccc(F)cc4)c23)CC1`, the Potency entry is “inactive”.
Same read-out and setting: the figure for `CC(C)(C)CC(C)(C)NCC(O)COCCOc1ccc(Br)cc1` (configuration not stated) is 22.4 µM (active); for `CC(C)CCNC(=O)CSc1nc2ccccc2nc1Cc1ccc(Cl)cc1` it is “inactive”; for `O=C(COC(=O)CN1C(=O)C2CCCCC2C1=O)Nc1ccc(F)c(F)c1F` (configuration not stated) it is “inactive”.
Still for that read-out and setting: for `CC(C)(C)c1ccc(Oc2ccc(N)cc2)cc1` the value was 2.82 µM (active); for `Cc1onc(C(=O)NCc2ccc(F)cc2)c1[N+](=O)[O-]`, “inactive”.
On to `COc1cc(/C=N/NC(=O)c2cc(-c3ccccc3C)nc3ccccc23)cc(OC)c1O`, for which the Potency entry is “inactive”.
`COc1cccc(N2CCN(S(=O)(=O)c3ccc4c(c3)CCCN4C(C)=O)CC2)c1`: the Potency entry was “inactive”.
Turning to `CN1CCC[C@@H]1CCO[C@](C)(c1ccccc1)c1ccc(Cl)cc1`, the Potency is 25.1 µM (active).
Take `NC(=O)C(=O)N/N=C/c1ccc([N+](=O)[O-])o1`: the Potency result was “inactive”.
Turning to `CCC1=Nc2cc(C(=O)NCCCOC(C)C)ccc2Sc2ccc(C)cc21`, the Potency entry is “inactive”.
Regarding `CC(C)Cc1ccc(-c2cc3nc(NCc4cccc(Cl)c4)ccn3n2)cc1`, the Potency entry was “inactive”.
The same measure, in the same setting: for `COc1ccc(-c2nc(Cn3c(=O)cc(C)c4c(C)nn(-c5ccccc5)c43)c(C)o2)c(OC)c1` the value was “inactive”.
Regarding `COc1cccc(CNCCSc2nnnn2C)c1OCc1ccccc1Cl`, the Potency result is “inactive”.
For `COc1ccc(/C=C2\SC(=O)N(CCC(=O)NC3CCS(=O)(=O)C3)C2=O)cc1` (configuration not stated), the Potency entry is “inactive”.
In the case of `CCCCN1CC(COCc2ccccc2)OCCS1(=O)=O` (configuration not stated), the Potency result is “inactive”.
With `COc1ccc(CN2C(=O)CC(Cc3ccc(C)cc3)C2=O)cc1OC` (configuration not stated), the Potency result was “inactive”.
On to `COc1ccc(C2CC(c3ccccc3)=NN2C(=O)COC(=O)COc2ccccc2)cc1` (configuration not stated), for which the Potency result is “inactive”.
Take `CC(=O)c1cccc(NC(=O)c2nc(-c3ccccc3)n(-c3cccc(C)c3)n2)c1`: the Potency result is “inactive”.
As for `CSc1ncnc2c1ncn2CC(=O)C1CCC2C3CCC4=CC(=O)CCC4(C)C3CCC12C` (configuration not stated), the Potency was 22.4 µM (active).
As for `Cc1ccccc1CSCCNC(=O)C1CCN(S(=O)(=O)Cc2ccccc2)CC1`, the Potency result is “inactive”.
For the molecule `COc1ccc(C(=O)Nc2nc(-c3ccc(S(=O)(=O)N4CCOCC4)cc3)cs2)cc1`, the Potency was 25.1 µM (active).

(Values after PubChem BioAssay AID1745845 (National Center for Advancing Translational Sciences (NCATS), 2022).)
